{
  "source": "the supplement of paper PMC11732987",
  "about": "“Enantioselective OTUD7B fragment discovery through chemoproteomics screening and high-throughput optimisation” (Communications Chemistry, 2025)",
  "experiment_in_all_cases": "log2 ratio of Biotin-Ahx-Ub-VS probe labelling (fragment/DMSO); higher = less target engagement (more negative = stronger competition), active = hit call of the paper (q ≤ 0.05, log2 ratio ≤ -1)",
  "conditions_in_all_cases": "compound concentration: 200 uM; treatment time: 3 h",
  "key": {"OTUD6B": {"molecular_target": "T1, OTUD6B (UniProt Q8N6M0)", "T1 sequence (whole entry)": "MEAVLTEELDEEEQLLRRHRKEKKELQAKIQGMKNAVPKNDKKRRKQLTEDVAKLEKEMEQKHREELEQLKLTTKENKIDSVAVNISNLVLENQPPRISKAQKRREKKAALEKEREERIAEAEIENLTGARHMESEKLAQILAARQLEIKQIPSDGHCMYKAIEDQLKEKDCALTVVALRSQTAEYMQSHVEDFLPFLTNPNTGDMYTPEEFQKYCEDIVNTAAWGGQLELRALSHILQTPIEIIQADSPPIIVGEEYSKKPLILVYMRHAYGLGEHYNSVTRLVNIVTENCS", "procedure,_shortened": "(§1)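 Labelled DUBs from HEK293T lysate were NeutrAvidin-enriched, digested with LysC and trypsin, and run by diaPASEF LC-MS/MS. Before that, each 495 µg sample in Tris/CHAPS/IGEPAL buffer with protease inhibitors was treated in triplicate with fragment at 200 µM or vehicle for 3 h, then with Biotin-Ahx-Ub-VS at 0.5 µM final for 1 h. Values are average log2 ratios of fragment over vehicle by unpaired t-test, based on global-median-normalised Spectronaut label-free quantities from proteins with ≥2 unique peptides.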"}, "OTUD7B": {"molecular_target": "T2, OTUD7B (UniProt Q6GQQ9)", "T2 sequence (whole entry)": "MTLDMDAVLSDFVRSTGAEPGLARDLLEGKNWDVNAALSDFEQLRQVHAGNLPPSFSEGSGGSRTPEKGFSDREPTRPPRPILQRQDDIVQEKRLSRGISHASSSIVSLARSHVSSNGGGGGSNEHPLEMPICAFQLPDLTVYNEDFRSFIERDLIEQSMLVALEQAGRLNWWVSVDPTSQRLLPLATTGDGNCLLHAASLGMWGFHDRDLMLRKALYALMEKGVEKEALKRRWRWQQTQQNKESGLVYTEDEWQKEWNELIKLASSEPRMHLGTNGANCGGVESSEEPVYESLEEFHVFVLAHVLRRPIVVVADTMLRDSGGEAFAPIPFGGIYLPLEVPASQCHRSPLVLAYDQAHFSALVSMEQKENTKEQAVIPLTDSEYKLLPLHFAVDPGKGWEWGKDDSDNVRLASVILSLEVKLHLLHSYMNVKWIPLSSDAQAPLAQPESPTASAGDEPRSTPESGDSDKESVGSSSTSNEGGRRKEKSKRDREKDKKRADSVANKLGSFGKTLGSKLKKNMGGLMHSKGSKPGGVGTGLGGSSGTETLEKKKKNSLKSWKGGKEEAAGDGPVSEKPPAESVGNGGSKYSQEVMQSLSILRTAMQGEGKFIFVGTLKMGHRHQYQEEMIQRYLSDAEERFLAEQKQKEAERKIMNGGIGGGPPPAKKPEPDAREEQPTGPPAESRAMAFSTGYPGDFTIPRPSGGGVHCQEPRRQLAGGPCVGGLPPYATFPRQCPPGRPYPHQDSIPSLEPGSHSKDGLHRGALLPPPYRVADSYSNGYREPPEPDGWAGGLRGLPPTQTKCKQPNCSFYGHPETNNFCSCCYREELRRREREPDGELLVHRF", "procedure,_shortened": "as §1"}, "PRPF8": {"molecular_target": "PRPF8 (UniProt Q6P2Q9)", "procedure,_shortened": "as §1"}, "PSMD7": {"molecular_target": "T3, PSMD7 (UniProt P51665)", "T3 sequence (whole entry)": "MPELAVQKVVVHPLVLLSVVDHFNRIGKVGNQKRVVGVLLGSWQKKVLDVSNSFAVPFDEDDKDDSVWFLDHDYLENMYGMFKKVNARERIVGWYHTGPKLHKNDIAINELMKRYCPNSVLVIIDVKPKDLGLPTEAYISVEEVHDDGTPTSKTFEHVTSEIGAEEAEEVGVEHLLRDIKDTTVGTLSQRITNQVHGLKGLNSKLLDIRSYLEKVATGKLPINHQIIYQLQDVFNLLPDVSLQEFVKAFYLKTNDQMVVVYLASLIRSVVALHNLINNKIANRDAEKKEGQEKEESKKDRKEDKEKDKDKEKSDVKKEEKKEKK", "procedure,_shortened": "as §1"}, "UCHL1": {"molecular_target": "UCHL1 (UniProt P09936)", "sequence (P09936 whole entry, looked up)": "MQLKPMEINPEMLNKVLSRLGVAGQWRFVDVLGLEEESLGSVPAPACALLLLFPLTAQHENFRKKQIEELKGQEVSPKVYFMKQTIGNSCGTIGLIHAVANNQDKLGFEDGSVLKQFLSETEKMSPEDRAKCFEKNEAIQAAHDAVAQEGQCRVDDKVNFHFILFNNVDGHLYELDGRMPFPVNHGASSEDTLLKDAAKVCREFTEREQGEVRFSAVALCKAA", "procedure,_shortened": "as §1"}, "UCHL3": {"molecular_target": "T4, UCHL3 (UniProt P15374)", "T4 sequence (whole entry)": "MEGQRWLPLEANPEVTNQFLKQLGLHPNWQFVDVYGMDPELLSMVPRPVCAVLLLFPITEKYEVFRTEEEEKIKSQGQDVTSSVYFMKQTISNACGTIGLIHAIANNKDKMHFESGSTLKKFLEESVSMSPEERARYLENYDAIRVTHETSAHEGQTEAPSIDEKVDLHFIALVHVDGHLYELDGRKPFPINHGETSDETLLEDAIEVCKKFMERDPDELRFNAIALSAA", "procedure,_shortened": "as §1"}, "UCHL5": {"molecular_target": "T5, UCHL5 (UniProt Q9Y5K5)", "T5 sequence (whole entry)": "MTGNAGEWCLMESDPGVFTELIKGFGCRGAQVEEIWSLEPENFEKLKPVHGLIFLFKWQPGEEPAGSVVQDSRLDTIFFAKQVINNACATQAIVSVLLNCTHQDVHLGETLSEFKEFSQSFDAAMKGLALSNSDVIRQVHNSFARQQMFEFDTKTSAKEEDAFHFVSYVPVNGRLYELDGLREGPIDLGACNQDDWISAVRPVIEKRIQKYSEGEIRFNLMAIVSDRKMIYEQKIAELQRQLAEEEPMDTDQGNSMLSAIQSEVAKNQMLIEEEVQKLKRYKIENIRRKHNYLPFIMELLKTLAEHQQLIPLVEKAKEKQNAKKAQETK", "procedure,_shortened": "as §1"}, "USP10": {"molecular_target": "USP10 (UniProt Q14694)", "sequence (Q14694 whole entry)": "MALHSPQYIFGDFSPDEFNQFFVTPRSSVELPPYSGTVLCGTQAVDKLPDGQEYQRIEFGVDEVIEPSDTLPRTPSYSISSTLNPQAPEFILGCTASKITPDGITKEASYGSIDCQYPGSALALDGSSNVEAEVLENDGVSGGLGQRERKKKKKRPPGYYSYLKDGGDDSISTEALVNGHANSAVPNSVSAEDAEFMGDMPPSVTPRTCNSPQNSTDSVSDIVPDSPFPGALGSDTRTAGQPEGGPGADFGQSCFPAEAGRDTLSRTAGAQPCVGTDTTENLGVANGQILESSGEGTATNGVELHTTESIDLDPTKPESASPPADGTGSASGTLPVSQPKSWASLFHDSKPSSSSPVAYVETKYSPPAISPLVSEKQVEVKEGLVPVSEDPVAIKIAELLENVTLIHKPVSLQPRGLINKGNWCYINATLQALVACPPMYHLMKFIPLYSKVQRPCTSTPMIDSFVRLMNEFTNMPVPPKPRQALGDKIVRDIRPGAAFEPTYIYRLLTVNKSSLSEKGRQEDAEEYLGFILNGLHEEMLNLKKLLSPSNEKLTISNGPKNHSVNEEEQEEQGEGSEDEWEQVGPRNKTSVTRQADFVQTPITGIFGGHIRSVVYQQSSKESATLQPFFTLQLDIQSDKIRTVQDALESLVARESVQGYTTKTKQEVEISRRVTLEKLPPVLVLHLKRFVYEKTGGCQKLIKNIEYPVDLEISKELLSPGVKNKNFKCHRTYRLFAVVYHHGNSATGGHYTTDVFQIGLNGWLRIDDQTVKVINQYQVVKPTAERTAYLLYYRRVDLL", "procedure,_shortened": "as §1"}, "USP15": {"molecular_target": "T6, USP15 (UniProt Q9Y4E8)", "T6 sequence (whole entry)": "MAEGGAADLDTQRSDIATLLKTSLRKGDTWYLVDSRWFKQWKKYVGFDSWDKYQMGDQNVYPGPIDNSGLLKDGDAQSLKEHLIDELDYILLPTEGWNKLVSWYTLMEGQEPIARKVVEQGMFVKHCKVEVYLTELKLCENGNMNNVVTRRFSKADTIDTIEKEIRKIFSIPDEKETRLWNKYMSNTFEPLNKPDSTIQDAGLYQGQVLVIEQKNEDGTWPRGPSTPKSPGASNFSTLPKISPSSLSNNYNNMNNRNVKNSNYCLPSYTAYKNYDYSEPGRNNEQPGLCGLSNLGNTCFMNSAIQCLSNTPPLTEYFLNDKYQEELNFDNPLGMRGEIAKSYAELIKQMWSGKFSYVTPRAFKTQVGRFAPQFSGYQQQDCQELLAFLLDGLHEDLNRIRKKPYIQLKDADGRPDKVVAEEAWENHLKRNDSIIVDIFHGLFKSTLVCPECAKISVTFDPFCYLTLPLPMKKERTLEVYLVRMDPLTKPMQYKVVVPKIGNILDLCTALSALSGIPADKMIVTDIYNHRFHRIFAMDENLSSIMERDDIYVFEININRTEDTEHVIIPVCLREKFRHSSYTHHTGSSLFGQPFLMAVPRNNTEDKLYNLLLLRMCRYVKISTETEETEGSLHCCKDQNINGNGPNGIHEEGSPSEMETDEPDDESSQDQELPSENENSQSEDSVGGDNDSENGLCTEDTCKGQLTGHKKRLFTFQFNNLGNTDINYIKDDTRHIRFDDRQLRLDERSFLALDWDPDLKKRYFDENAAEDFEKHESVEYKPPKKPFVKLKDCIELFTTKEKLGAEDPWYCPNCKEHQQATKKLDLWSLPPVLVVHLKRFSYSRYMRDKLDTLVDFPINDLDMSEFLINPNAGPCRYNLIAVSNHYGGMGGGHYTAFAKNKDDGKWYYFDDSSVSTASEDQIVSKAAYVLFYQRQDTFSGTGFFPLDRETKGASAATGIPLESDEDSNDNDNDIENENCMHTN", "procedure,_shortened": "as §1"}},
  "note": "Unmarked numbers belong to inactive results.",
  "data": [
    {"smiles": "NC(=O)C(Cc1ccccc1)NC(=O)CCl", "note": "(centres undefined)", "values": [
      {"measurement": "log2 ratio of Biotin-Ahx-Ub-VS probe labelling", "setting": "OTUD6B", "result": -0.129},
      {"measurement": "log2 ratio of Biotin-Ahx-Ub-VS probe labelling", "setting": "OTUD7B", "result": -0.38},
      {"measurement": "log2 ratio of Biotin-Ahx-Ub-VS probe labelling", "setting": "PRPF8", "result": -0.0593},
      {"measurement": "log2 ratio of Biotin-Ahx-Ub-VS probe labelling", "setting": "PSMD7", "result": -0.0419},
      {"measurement": "log2 ratio of Biotin-Ahx-Ub-VS probe labelling", "setting": "UCHL1", "result": "-1.73 (active)"},
      {"measurement": "log2 ratio of Biotin-Ahx-Ub-VS probe labelling", "setting": "UCHL3", "result": 0.313},
      {"measurement": "log2 ratio of Biotin-Ahx-Ub-VS probe labelling", "setting": "UCHL5", "result": -0.295},
      {"measurement": "log2 ratio of Biotin-Ahx-Ub-VS probe labelling", "setting": "USP10", "result": -0.0595},
      {"measurement": "log2 ratio of Biotin-Ahx-Ub-VS probe labelling", "setting": "USP15", "result": -0.0229}
    ]}
  ]
}
